According to PubChem BioAssay:
Calls of active or inactive are those of the source.

Experiments:
[1] = optical density shifts of acrAB sulA E. coli – strain DRC41, OD650, 48 h, E. coli filamentation inducer project, primary screen (AID 1152); settings: higher = more signal, called active from +8 up or from −8 down;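 further: E. coli MC1000 strain DRC41 lacking acrAB efflux pump and sulA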
[2] = probe aLefty1 binding on compound microarray – biochemical, small-molecule microarray, 635/667 nm fluorescence, primary screen (AID 1153); settings: higher = more signal;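 further: score merges spot fluorescence with signal-to-noise ratio from the scanned slide images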
[3] = plasmodial surface anion channel blockers, osmotic lysis – cell-based, P. falciparum Indochina, OD700, 1 h, primary screen (AID 1154); settings: P. falciparum Indochina infected RBC osmotic lysis, higher = more signal, called active from +8 up or from −8 down
[4] = plasmodial surface anion channel blockers, osmotic lysis – cell-based, P. falciparum Indochina, OD700, 2 h, primary screen (AID 1155);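 further: lysis reports solute entry through the parasite surface anion channel PSAC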; settings: P. falciparum Indochina infected erythrocytes, higher = more signal, called active from +8 up or from −8 down
[5] = changes in parasitized red cell lysis, either direction – P. falciparum Indochina, OD700, 3 h, PSAC antagonist project, primary screen (AID 1156); settings: P. falciparum-infected erythrocytes, osmotic lysis, higher = more signal, called active from +8 up or from −8 down
[6] = plasmodial surface anion channel blockers, osmotic lysis – cell-based, P. falciparum Indochina, OD700, 18 h, primary screen (AID 1157); settings: P. falciparum Indochina infected erythrocytes, osmotic lysis OD700, 18 h; higher = more signal, called active from +8 up or from −8 down
[7] = S6 kinase pathway phospho-S6 level changes – cell-based, A549, cytoblot, luminescence, serum-stimulated, primary screen (AID 1158); settings: 5 h, higher = more signal;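 further: serum-stimulated A549 lung adenocarcinoma cells; signal is phosphorylated S6 detected by cytoblot immunostaining with HRP secondary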
[8] = biological target: NADPH oxidase 2 (Homo sapiens) (UniProt P04839); experiment: compounds shifting NOX2 Amplex Red fluorescence – cell-based, HEK293-NOX2, PMA-stimulated, NOX inhibitor project, primary screen (AID 1159); settings: 45 min, higher = more signal, called active from +8 up or from −8 down; further: test concentration not given here
NADPH oxidase 2 (Homo sapiens), sequence (P04839 whole entry, looked up): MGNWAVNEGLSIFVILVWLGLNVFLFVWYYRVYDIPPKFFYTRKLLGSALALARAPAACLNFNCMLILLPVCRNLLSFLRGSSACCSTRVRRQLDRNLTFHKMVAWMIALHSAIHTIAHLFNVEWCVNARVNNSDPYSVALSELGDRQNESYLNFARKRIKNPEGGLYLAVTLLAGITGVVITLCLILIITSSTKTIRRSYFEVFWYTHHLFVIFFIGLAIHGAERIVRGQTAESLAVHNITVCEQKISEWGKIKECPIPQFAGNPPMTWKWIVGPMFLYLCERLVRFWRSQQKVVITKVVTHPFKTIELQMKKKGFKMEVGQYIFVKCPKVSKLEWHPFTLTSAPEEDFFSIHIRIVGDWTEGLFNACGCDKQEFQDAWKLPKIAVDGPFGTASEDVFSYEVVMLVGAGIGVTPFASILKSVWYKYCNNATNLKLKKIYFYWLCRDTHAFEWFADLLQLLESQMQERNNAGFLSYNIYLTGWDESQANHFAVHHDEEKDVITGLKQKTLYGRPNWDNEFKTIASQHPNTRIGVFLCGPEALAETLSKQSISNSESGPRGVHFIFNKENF

[9] = biological target: NADPH oxidase 4 (Homo sapiens) (UniProt Q9NPH5); experiment: compounds shifting NOX4 Amplex Red fluorescence – cell-based, HEK293-NOX4, tetracycline-induced, NOX inhibitor project, primary screen (AID 1160); settings: HEK293-NOX4, Amplex Red H2O2 fluorescence, 45 min; higher = more signal, called active from +8 up or from −8 down
NADPH oxidase 4 (Homo sapiens), sequence (Q9NPH5 whole entry, looked up): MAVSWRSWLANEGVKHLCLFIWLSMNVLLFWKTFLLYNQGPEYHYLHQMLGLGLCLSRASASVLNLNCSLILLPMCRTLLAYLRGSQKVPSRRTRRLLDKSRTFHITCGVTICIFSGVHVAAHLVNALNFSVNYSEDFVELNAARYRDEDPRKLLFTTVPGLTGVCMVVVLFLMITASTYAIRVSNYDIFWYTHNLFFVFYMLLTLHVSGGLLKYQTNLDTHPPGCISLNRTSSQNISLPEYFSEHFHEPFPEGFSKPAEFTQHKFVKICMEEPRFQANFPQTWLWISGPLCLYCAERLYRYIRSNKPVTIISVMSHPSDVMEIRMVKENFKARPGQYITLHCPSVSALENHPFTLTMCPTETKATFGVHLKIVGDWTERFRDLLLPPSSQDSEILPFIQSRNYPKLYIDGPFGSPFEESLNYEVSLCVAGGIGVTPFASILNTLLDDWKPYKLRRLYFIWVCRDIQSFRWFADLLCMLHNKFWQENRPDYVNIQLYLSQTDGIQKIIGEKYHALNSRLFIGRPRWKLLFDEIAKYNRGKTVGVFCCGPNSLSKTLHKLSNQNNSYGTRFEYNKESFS

[10] = biological target: NADPH oxidase 5 (Homo sapiens) (UniProt Q96PH1); experiment: compounds shifting NOX5 Amplex Red fluorescence – cell-based, HEK293-NOX5, NOX inhibitor project, primary screen (AID 1161); settings: HEK293-NOX5, ionomycin, 45 min, higher = more signal
NADPH oxidase 5 (Homo sapiens), sequence (Q96PH1 whole entry, looked up): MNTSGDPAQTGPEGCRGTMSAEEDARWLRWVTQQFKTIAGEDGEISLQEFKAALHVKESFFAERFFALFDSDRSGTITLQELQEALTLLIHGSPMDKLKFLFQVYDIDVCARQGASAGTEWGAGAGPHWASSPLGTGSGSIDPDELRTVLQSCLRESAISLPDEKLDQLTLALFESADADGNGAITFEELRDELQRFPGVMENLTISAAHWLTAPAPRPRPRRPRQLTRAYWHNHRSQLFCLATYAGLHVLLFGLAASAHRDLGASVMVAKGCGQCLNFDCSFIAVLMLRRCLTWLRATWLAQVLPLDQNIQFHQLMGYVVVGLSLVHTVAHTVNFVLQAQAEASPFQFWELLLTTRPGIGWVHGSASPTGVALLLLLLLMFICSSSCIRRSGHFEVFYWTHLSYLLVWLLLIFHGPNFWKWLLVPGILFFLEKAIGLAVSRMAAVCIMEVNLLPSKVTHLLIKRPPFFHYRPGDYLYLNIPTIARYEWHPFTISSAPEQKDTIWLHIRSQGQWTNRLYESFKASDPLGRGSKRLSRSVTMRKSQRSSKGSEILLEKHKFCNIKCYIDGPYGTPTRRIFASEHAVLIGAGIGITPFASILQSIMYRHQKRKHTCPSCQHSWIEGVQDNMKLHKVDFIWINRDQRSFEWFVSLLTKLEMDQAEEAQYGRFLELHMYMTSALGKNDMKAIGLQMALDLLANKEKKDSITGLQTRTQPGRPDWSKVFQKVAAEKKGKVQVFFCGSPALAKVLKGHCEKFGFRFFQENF

[11] = compound effects on lung adenocarcinoma cell viability – A549, calcein-AM fluorescence, 48 h, basal, profiling panel (AID 1162); settings: higher = more signal; further: test concentration not given here
[12] = compound effects on differentiated 3T3-L1 adipocyte viability – cell-based, 3T3-L1 adipocytes, calcein-AM fluorescence, 48 h, basal, profiling panel (AID 1163); settings: 3T3-L1 adipocytes viability, higher = more signal; further: test concentration not given here
[13] = compound effects on hepatocellular carcinoma cell viability – HepG2, calcein-AM fluorescence, 48 h, basal, profiling panel (AID 1164); settings: higher = more signal; further: test concentration not given here
[14] = compound effects on multiple myeloma cell viability – MM1S, calcein-AM fluorescence, 48 h, basal, profiling panel (AID 1165); settings: higher = more signal;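 further: viability of MM1S multiple myeloma cells under basal unstimulated conditions; test concentration not given here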
[15] = calcein-AM signal in unstimulated myeloma cells – cell-based, calcein-AM fluorescence, 48 h, PK04 Diversity Set, profiling panel (AID 1166); settings: RPMI8226 myeloma viability, higher = more signal;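 further: cells grown under basal conditions without added stimulus; test concentration not given here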
[16] = JC-1 mitochondrial signal, unstimulated HepG2 cells – cell-based, JC-1 fluorescence, 24 h, 100 nL compound, profiling panel (AID 1167); settings: HepG2 mitochondrial potential, higher = more signal; further: test concentration not given here
[17] = JC-1 mitochondrial signal, unstimulated adipocytes – cell-based, JC-1 fluorescence, 3T3-L1 adipocytes, 24 h, 100 nL compound, profiling panel (AID 1168); settings: JC-1 mitochondrial fluorescence, higher = more signal, called active from +8 up or from −8 down; further: test concentration not given here
[18] = JC-1 mitochondrial signal, unstimulated myeloma cells – cell-based, JC-1 fluorescence, RPMI8226, 24 h, 100 nL compound, profiling panel (AID 1169); settings: JC-1 mitochondrial potential fluorescence, higher = more signal; further: test concentration not given here
[19] = JC-1 mitochondrial signal, unstimulated MM1S myeloma – cell-based, JC-1 fluorescence, 24 h, 100 nL compound, profiling panel (AID 1170); settings: MM1S mitochondrial potential, higher = more signal; further: test concentration not given here
[20] = resazurin metabolic signal in A549 cells – cell-based, resazurin fluorescence, 24 h, PK04 Diversity Set, profiling panel (AID 1171); settings: A549 viability, higher = more signal, called active from +8 up or from −8 down; further: test concentration not given here

Structure (SMILES)	z-score [1]	composite z-score [2]	z-score [3]	z-score [4]	z-score [5]	z-score [6]	z-score [7]	z-score [8]	z-score [9]	z-score [10]	z-score [11]	z-score [12]	z-score [13]	z-score [14]	z-score [15]	z-score [16]	z-score [17]	z-score [18]	z-score [19]	z-score [20]
COCCOC(=O)N1C(=O)[C@@]2(c3ccccc31)[C@H](C(=O)N1CCc3cc(OC)c(OC)cc3C1)[C@H]1C(=O)O[C@H](c3ccccc3)[C@H](c3ccccc3)N1[C@@H]2c1ccccc1OCCO	2.1 (inactive)	0.391	8.34 (active)	1.35 (inactive)	1.38 (inactive)	0.123 (inactive)	2.25	2.12 (inactive)	1.46 (inactive)	0.00739	1.57	1.3	-0.478	-1.2	-0.222	1.24	0.407 (inactive)	-0.181	-0.238	0.725 (inactive)
CCOC(=O)C1=CC[C@@H](c2ccccc2)N(S(=O)(=O)c2ccc(C)cc2)[C@H]1C	-1.29 (inactive)	0.0668	3.28 (inactive)	1.03 (inactive)	-0.392 (inactive)	0.215 (inactive)	-0.343	0.21 (inactive)	-0.291 (inactive)	0.0997	-1.54	-0.956	-1.21	-1.6	-1.77	3.96	0.775 (inactive)	-0.198	-1.22	0.0723 (inactive)
COc1ccc([Si](C)(C)[C@H]2[C@H](CCO)O[C@@]3(C(=O)N(Cc4ccccc4)c4ccc(N5C(=O)c6cccc7cccc5c67)cc43)[C@@H]2C)cc1	1.85 (inactive)	-0.105	3.41 (inactive)	2.34 (inactive)	1.36 (inactive)	1.65 (inactive)	0.314	-1.35 (inactive)	0.163 (inactive)	0.513	0.318	0.535	-2.11	-1.02	-3.03	1.63	2.08 (inactive)	-0.815	-0.923	-1.46 (inactive)
COc1ccc([Si](C)(C)[C@@H]2[C@@H](CC(=O)N(CCO)Cc3ccccc3)O[C@]3(C(=O)N(Cc4cccc(N5CCC5=O)c4)c4ccccc43)[C@H]2C)cc1	0.557 (inactive)	0.122	3.67 (inactive)	1.49 (inactive)	0.0319 (inactive)	1.19 (inactive)	1.61	1.34 (inactive)	1.48 (inactive)	3.23	-1.45	1.5	-2.2	-2.55	-4.06	0.952	-0.0485 (inactive)	-0.917	-0.523	-1.82 (inactive)
CC(=O)NCCCC[C@@H]1NC(=O)[C@@H]2C[C@H](C(=O)NCc3ccc(F)cc3)[C@H](c3cccc(OCCO)c3)N2C1=O	0.197 (inactive)	0.0259	5.48 (inactive)	0.503 (inactive)	-4.35 (inactive)	0.374 (inactive)	-0.206	1.87 (inactive)	1.42 (inactive)	1.1	0.53	0.0222	0.64	-0.0893	-0.12	-0.0575	-0.568 (inactive)	-0.3	-0.513	-0.12 (inactive)
O=C1O[C@H](c2ccccc2)[C@H](c2ccccc2)N2[C@H]1[C@@H](C(=O)NC[C@H](O)c1ccccc1)[C@]1(C(=O)Nc3ccc(C#CC4(O)CCCCCC4)cc31)[C@H]2c1ccc(OCCO)cc1	3.02 (inactive)	0.0811	3.64 (inactive)	-0.0068 (inactive)	0.226 (inactive)	-1.03 (inactive)	2.78	2.48 (inactive)	0.0727 (inactive)	0.139	-1.2	0.694	0.643	-1.29	-0.587	-1.32	1.78 (inactive)	-0.842	-0.469	0.132 (inactive)
CC(C)N1CC=CC23O[C@@H]4/C=C\CCCOC(=O)C4[C@H]2C(=O)N(CCO)[C@@H]3C1=O (stereo not given in full)	3.41 (inactive)	-0.0518	2.92 (inactive)	0.236 (inactive)	0.716 (inactive)	-0.806 (inactive)	0.54	1.23 (inactive)	0.375 (inactive)	1.84	1.63	0.472	0.499	1.37	0.629	1.42	2.1 (inactive)	-0.442	0.776	1.39 (inactive)
COC(=O)C1=C(C)N(Cc2ccccc2)c2c(C(=O)OC)c(C(=O)OC)c(C(=O)OC)c(=O)n2[C@@H]1c1ccccc1	0.199 (inactive)	-0.0186	0.294 (inactive)	-1.61 (inactive)	0.012 (inactive)	-1.45 (inactive)	0.715	1.74 (inactive)	0.873 (inactive)	-0.0758	0.943	0.338	0.244	0.24	0.327	1.12	0.633 (inactive)	-0.281	-0.0899	0.524 (inactive)
C[N+](C)(C)CCCC[C@@H]1NC(=O)[C@H]2C[C@@H](C(=O)NCc3ccc(F)cc3)[C@@H](c3cccc(OCCO)c3)N2C1=O	0.923 (inactive)	-0.0536	2.46 (inactive)	-1.3 (inactive)	-5.77 (inactive)	-2.37 (inactive)	0.123	0.999 (inactive)	0.834 (inactive)	1.53	0.191	1.01	-0.676	-1.04	0.366	1.79	1.06 (inactive)	-0.397	0.392	0.656 (inactive)
